According to PubChem BioAssay:
The source made the active and inactive calls.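 Rule for the calls, unless noted: active = inhibition above 20% together with a positive visual image hit; inconclusive = visual image hit but inhibition not above 20%; inactive = no visual image hit.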

Key:
[1] = inhibitors of TNFa-induced NFkB p65 translocation, primary screen, imaging, HUVEC, MLSMR starter and 10KST1 sets (AID 438); settings: HUVEC TNFa-induced p65 nuclear translocation; cell count: measured here: nuclei count (cytotoxicity indicator), at 2.08 µM; inhibition: at 2 µM, stronger effect = higher value, 0% TNFa-plus-vehicle, 100% no-TNFa wells;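 note: compound added about 3h40 before a 20 min TNFalpha stimulation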;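 for inhibition: signal is the nuclear over cytoplasmic p65 intensity ratio per well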
[2] = reduction of polyQ htt aggregates in cells – imaging, exon1htt(103Q)mCFP cells, high-content imaging, primary screen (AID 483;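 active = visual image review flags a hit and inhibition of aggregation exceeds 20%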;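 note: compound exposure lasted 3 days before fixation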;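 for nuclei count: percent of the per-plate median nuclei count of sample wells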); settings: exon1htt(103Q)mCFP cell line, aggregate imaging, at 2 µM; inhibition of aggregation: stronger effect = higher value; nuclei count: measured here: cell count, toxicity
[3] = endothelial E-selectin expression blockers – imaging, HUVEC, immunofluorescence, MLSMR starter and 10KST1 sets, primary screen (AID 487;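 active = visually confirmed hit in the image check and inhibition above 20%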;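 for inhibition: signal is fraction of cell area covered by stained E-selectin grains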;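 for nuclei count: 100% = median nuclei count of all wells on the same plate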); settings: HUVEC TNFalpha-induced E-selectin immunofluorescence imaging, at 2 µM; inhibition: stronger effect = higher value; nuclei count: measured here: cell number, toxicity
[4] = molecular target: Voltage-gated potassium channel subunit beta-2 (Rattus norvegicus) (UniProt P62483); experiment: inhibitors of rat Kvbeta2 reductase activity – biochemical, NADPH fluorescence, primary screen (AID 622;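 active = fluorescence slope higher than the sample average by over 3 SD, cut at about -0.22 in these data, passing the limit was not always enough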;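 note: slope of raw intensity against log time taken from 70 to 1610 s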); settings: recombinant KvBeta, 4-cyanobenzaldehyde reduction, at 10 µM, stronger effect = higher value
Chain of Voltage-gated potassium channel subunit beta-2 (Rattus norvegicus) (P62483 whole entry, looked up): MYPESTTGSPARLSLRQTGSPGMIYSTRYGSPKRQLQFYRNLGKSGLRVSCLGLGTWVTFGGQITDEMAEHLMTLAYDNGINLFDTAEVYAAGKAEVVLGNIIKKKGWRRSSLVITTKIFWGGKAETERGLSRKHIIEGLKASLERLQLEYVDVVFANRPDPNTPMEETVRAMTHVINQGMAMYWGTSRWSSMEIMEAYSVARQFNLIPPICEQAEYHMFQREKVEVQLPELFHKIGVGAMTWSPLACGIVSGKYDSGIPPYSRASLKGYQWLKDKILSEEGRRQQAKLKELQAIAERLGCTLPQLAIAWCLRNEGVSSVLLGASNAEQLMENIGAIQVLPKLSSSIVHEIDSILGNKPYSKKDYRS

[5] = molecular target: Voltage-gated potassium channel subunit beta-2 (Rattus norvegicus) (UniProt P62483); experiment: enhancers of rat Kvbeta2 NADPH turnover – biochemical, NADPH fluorescence, primary screen (AID 623;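 active = NADPH fluorescence slope more negative than the mean of all samples by about 3 SD, 99.7% confidence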;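 note: fluorescence intensity change per second fitted from 20 to 320 s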); settings: Recombinant KvBeta, NADPH fluorescence decrease slope, 10 min; at 10 µM; stronger effect = lower value
[6] = molecular target: Alpha-2C adrenergic receptor (Homo sapiens) (UniProt P18825); experiment: compounds altering alpha2C-coupled GIRK flux – cell-based, HEK293 alpha2C/GIRK1/2, thallium flux, primary screen (AID 624;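 active = fluorescence slope after compound addition differing from the mean of all screened samples at 99.7% confidence, in either direction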;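 note: slope of fluorescence ratio to pre-addition baseline per second over 15 to 24 s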); settings: thallium flux BTC fluorescence, at 10 µM, actives lie on both sides
Chain of Alpha-2C adrenergic receptor (Homo sapiens) (P18825 whole entry, looked up): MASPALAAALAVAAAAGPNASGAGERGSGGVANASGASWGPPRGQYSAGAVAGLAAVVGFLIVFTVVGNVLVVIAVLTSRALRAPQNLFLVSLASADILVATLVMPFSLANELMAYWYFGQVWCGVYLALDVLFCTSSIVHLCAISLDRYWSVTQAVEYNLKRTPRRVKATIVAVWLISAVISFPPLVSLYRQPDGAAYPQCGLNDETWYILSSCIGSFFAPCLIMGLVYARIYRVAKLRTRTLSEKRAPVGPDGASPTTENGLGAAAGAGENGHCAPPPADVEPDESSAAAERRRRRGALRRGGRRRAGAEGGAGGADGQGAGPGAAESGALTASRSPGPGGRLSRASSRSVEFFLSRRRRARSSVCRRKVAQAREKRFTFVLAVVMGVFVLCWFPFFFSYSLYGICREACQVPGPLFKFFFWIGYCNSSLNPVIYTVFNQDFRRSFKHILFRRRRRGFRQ

[7] = blockers of RIG-like receptor reporter activation – cell-based, Sendai virus stimulus, luciferase, 10K MLSCN set, TLR/RLR signaling modifier project, primary screen (AID 602276;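 active = inhibition at or above 50% at 10 µM; inactive = inhibition below 50%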;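 note: firefly luciferase from ISG56 promoter only with Renilla not read in this screen; 0% = Sendai virus plus DMSO and 100% = medium plus DMSO without virus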); settings: HEK293 RL24 IRF3 luciferase reporter, at 10 µM, stronger effect = higher value
[8] = TLR3 IRF3 reporter activation blockers – cell-based, poly I:C stimulus, luciferase, 10K MLSCN set, primary screen (AID 602277;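 active = inhibition of the reporter signal at or above 50%; inactive = inhibition below 50%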); settings: HEK293-TLR3 RL24 IRF3 luciferase reporter, at 10 µM, stronger effect = higher value

SMILES | cell count [1] | inhibition [1] | inhibition of aggregation [2] | nuclei count [2] | inhibition [3] | nuclei count [3] | fluorescence slope [4] | NADPH fluorescence slope [5] | slope [6] | inhibition [7] | inhibition [8]
COc1ccc(S(=O)(=O)NCC(c2cccnc2)N2CCN(C)CC2)cc1C (centres undefined) | 600 | -1.8% (inactive) | -1.7% (inactive) | 84.8% | 2% (inactive) | 105% | -0.586 (inactive) | -1.6e-05 (inactive) | 0.00609 (inactive) | 4.66% (inactive) | 29.1% (inactive)
CCC(=O)Nc1cc(C(=O)NCC2CCCN2CC)c(OC)cc1N(C)C (centres undefined) | 448 | -0.5% (inactive) | -23.1% (inactive) | 98.8% | -37.7% (inactive) | 104% | -0.525 (inactive) | 1.6e-05 (inactive) | 0.00562 (inactive) | 0.262% (inactive) | 6.05% (inactive)
Cc1noc(C)c1C(=O)N1CCN(C(=O)c2sc3cc(Cl)ccc3c2Cl)CC1 | 600 | -5.4% (inactive) | 0.7% (inactive) | 111% | -78.2% (inactive) | 100% | -0.328 (inactive) | -6.4e-05 (inactive) | 0.00474 (inactive) | 8.91% (inactive) | 9.68% (inactive)
Cc1ccc(CNC(=O)C2CC(=O)OC23CCCC3)c(C)c1 (centres undefined) | 410 | 17.5% (inactive) | -25.4% (inactive) | 104% | 8.3% (inactive) | 102% | -0.593 (inactive) | 4.6e-07 (inactive) | 0.00501 (inactive) | 17.7% (inactive) | 20.9% (inactive)
Cc1ccc(CCP(=O)(O)CN2CCOCC2)cn1 | 380 | 5.9% (inactive) | -2.2% (inactive) | 100% | 4.3% (inactive) | 95.2% | -0.437 (inactive) | 3.3e-05 (inactive) | 0.00662 (inactive) | -1.89% (inactive) | 33.2% (inactive)
CC1(C)CC(=O)C(CC(=O)NC(=O)NCc2ccccc2)=C(O)C1 | 462 | 3.4% (inactive) | 0.1% (inactive) | 102% | -65.4% (inactive) | 99.2% | -0.501 (inactive) | 1e-05 (inactive) | 0.00433 (inactive) | -1.73% (inactive) | 7.39% (inactive)
c1ccc(N=P(c2nc3ccccc3o2)(N2CCOCC2)N2CCOCC2)cc1 | 547 | -7.9% (inactive) | 23.4% (inactive) | 87.6% | -1.8% (inactive) | 107% | -0.497 (inactive) | -1.9e-05 (inactive) | 0.00625 (inactive) | 3.09% (inactive) | -19.6% (inactive)
O=C(Nc1cccc(NC(=O)c2ccco2)c1)c1ccc2c(c1)OCO2 | 696 | -6.1% (inactive) | -10.2% (inactive) | 108% | -70.1% (inactive) | 121% | -0.418 (inactive) | 2.7e-06 (inactive) | 0.00264 (inactive) | 7.09% (inactive) | -29.5% (inactive)
O=C(c1ccc(Br)o1)N(Cc1ccccc1)c1ccccn1 | 386 | -5.9% (inactive) | 13.3% (inactive) | 102% | 5.4% (inactive) | 107% | -0.43 (inactive) | 5.2e-05 (inactive) | 0.00529 (inactive) | 5.65% (inactive) | -0.317% (inactive)
CC(=O)c1c(C)nn(CC(O)COc2ccc3c(c2)CCC3)c1C (centres undefined) | 751 | -4.3% (inactive) | 7.3% (inactive) | 97.4% | -169% (inactive) | 126% | -0.435 (inactive) | 4e-05 (inactive) | 0.00662 (inactive) | -13.5% (inactive) | -41.8% (inactive)
Cc1ccc(Nc2nc(Oc3ccc(=O)[nH]n3)nc(N(C)C)n2)cc1 | 377 | 2.8% (inactive) | 13.2% (inactive) | 101% | -65.6% (inactive) | 111% | -0.498 (inactive) | -4.2e-05 (inactive) | 0.00563 (inactive) | 8.86% (inactive) | 11.8% (inactive)
CCC(C)NC(=O)CS(=O)(=O)Cc1nc(-c2cccc(OC)c2)oc1C (centres undefined) | 638 | -1.3% (inactive) | -7.7% (inactive) | 99.2% | -44.8% (inactive) | 107% | -0.523 (inactive) | 2.7e-05 (inactive) | 0.00702 (inactive) | 9.35% (inactive) | 4.33% (inactive)
Cc1ccc(C)c2[nH]c(=O)c(CCNC(=O)c3ccc(Br)o3)cc12 | 327 | -9.8% (inactive) | 14.1% (inactive) | 87% | 23.8% (inactive) | 97.7% | -0.481 (inactive) | -0.000268 (inactive) | 0.00492 (inactive) | -1.8% (inactive) | -1.41% (inactive)
Cc1ccc(C(=O)OCC(=O)Nc2ccc3c(c2)OCO3)o1 | 429 | 14.6% (inactive) | 17.6% (inactive) | 99.5% | 8.1% (inactive) | 112% | -0.595 (inactive) | -5.5e-05 (inactive) | 0.00785 (inactive) | -15.7% (inactive) | -12.9% (inactive)
